The panel holds about 83,000 compounds, 20% with a hit somewhere; the sample as a whole holds those more often.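 Treatment: one concentration, 48 hours, 96-well format. Scoring: percent growth, with anything below 10 considered active.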 Values without a mark were called inactive. The source made the active and inactive calls.
How the values were obtained:
Assay in all cases: NCI-60 one-dose screen, 48 h (100 = growth as untreated, 0 = no growth, -100 = all killed)
Conditions in all cases: 10 µM unless noted
HCT-15 colon = tested on: HCT-15 colon
HT29 colon = tested on: HT29 colon
SNB-75 CNS = tested on: SNB-75 CNS
SNB-19 CNS = tested on: SNB-19 CNS
U251 CNS = tested on: U251 CNS
PC-3 prostate = tested on: PC-3 prostate
SK-MEL-5 melanoma = tested on: SK-MEL-5 melanoma
UACC-62 melanoma = tested on: UACC-62 melanoma
LOX IMVI melanoma = tested on: LOX IMVI melanoma
SK-MEL-28 melanoma = tested on: SK-MEL-28 melanoma
SK-MEL-2 melanoma = tested on: SK-MEL-2 melanoma
EKVX NSCLC = tested on: EKVX NSCLC
SN12C renal = tested on: SN12C renal
UO-31 renal = tested on: UO-31 renal
TK-10 renal = tested on: TK-10 renal
ACHN renal = tested on: ACHN renal
CAKI-1 renal = tested on: CAKI-1 renal
A498 renal = tested on: A498 renal
CCRF-CEM leukemia = tested on: CCRF-CEM leukemia
MOLT-4 leukemia = tested on: MOLT-4 leukemia

Structure (SMILES)	growth (HCT-15 colon)	growth (HT29 colon)	growth (SNB-75 CNS)	growth (SNB-19 CNS)	growth (U251 CNS)	growth (PC-3 prostate)	growth (SK-MEL-5 melanoma)	growth (UACC-62 melanoma)	growth (LOX IMVI melanoma)	growth (SK-MEL-28 melanoma)	growth (SK-MEL-2 melanoma)	growth (EKVX NSCLC)	growth (SN12C renal)	growth (UO-31 renal)	growth (TK-10 renal)	growth (ACHN renal)	growth (CAKI-1 renal)	growth (A498 renal)	growth (CCRF-CEM leukemia)	growth (MOLT-4 leukemia)
CC[C@@H](C(=O)[C@@H](C)[C@@H](O)[C@H](C)[C@@H]1O[C@@H]([C@@H](CC)C(=O)ONC(=O)c2ccccc2O)CC[C@@H]1C)C1O[C@]2(C=CC(=O)[C@]3(CC[C@@](C)([C@H]4CC[C@](O)(CC)[C@H](C)O4)O3)O2)[C@H](C)C[C@@H]1C (stereo not given in full)	44.5%	33.9%	64.3%	48.4%	32.1%	31.3%	11%	63.3%	45.4%	73.3%	76.9%	45.2%	24.1%	36.9%	75.8%	50.2%	39.2%	36.4%	36.6%	45.1%
CCOC(=O)CC1CSC(N/N=C/c2ccc(F)c(Br)c2)=N1 (stereo not given)	101%	84.8%	109%	110%	94.7%	103%	101%	103%	101%	107%	104%	104%	114%	82.9%	102%	106%	95.5%	95.7%	90%	88.5%
O=S(=O)(Nc1cc(F)cc(F)c1)c1ccc(-c2cnc(C3CC3)o2)cc1	20%	4.44% (active)	-3.36% (active)	30%	33%	48.1%	29.4%	33.7%	36.3%	60.8%	39.9%	52.5%	46.9%	50.1%	63.1%	43.5%	32.7%	1.5% (active)	32.2%	39.1%
Cc1ccccc1N1CCN(C(=S)c2ccccc2)CC1	98.8%	96.2%	84.7%	98.8%	93.4%	101%	96.8%	82.9%	92.3%	109%	85%	96.1%	96.6%	82.1%	108%	106%	75.3%	101%	114%	106%
N#CSc1c[nH]c2ccc(/C=C/C(=O)/C=C(O)/C=C/c3ccc4[nH]cc(SC#N)c4c3)cc12	-31% (active)	-10.1% (active)	51.9%	46.2%	7.38% (active)	12%	41.2%	26.3%	-75.8% (active)	31.8%	34.2%	28.8%	18.4%	-40.1% (active)	8.11% (active)	0.691% (active)	11.9%	90.5%	2.04% (active)	-28.2% (active)
CN(C)c1ccc(CNCCO)cc1	106%	69.1%	101%	98.5%	89.4%	68.5%	99.9%	90.2%	102%	81.7%	65.8%	103%	99.9%	91.5%	82.9%	102%	101%	111%	88.4%	99%
O=C1CCCCN1c1ccc(C2=NCCCN2)cc1	101%	87.6%	55%	89.2%	79.3%	79.9%	97.5%	90.3%	87.7%	91.4%	111%	97.8%	92.9%	79.1%	98.8%	95.7%	100%	93.7%	116%	80%
N#Cc1c(-c2ccc(Br)cc2)nc2c(N=Nc3ccc(S(N)(=O)=O)cc3)c(N)nn2c1N	94.3%	42.8%	56.9%	61.6%	41.3%	37.6%	45.8%	72.4%	28.9%	63.2%	43.4%	71.1%	45.6%	59.5%	73.2%	71.1%	52.5%	65%	-4.46% (active)	1.59% (active)
O=C(Nc1nc(Cl)nc(Nc2ccc(N3CCOCC3=O)cc2)n1)c1ccc(Cl)s1	94.2%	94.3%	103%	88.2%	85.4%	85.4%	91.3%	87%	62.1%	96%	84%	102%	92.1%	91.5%	120%	95.7%	99.8%	85.7%	80.9%	85.2%
CCOC(=O)C(CCN(C)C)c1ccccc1 (stereo not given)	105%	92.1%	81.1%	105%	103%	86.6%	103%	102%	98.3%	97.8%	101%	101%	99.5%	90.9%	95%	104%	94.5%	107%	93.2%	116%
OC1CSSC1Cn1cnc2c(Nc3ccc(OCc4cccc(F)c4)c(Cl)c3)ncnc21 (stereo not given)	-64% (active)	3.96% (active)	54.1%	-49.4% (active)	-26.3% (active)	-69.3% (active)	-55.6% (active)	-68.9% (active)	-82.6% (active)	-9.14% (active)	-33.4% (active)	-71.9% (active)	30.5%	11.9%	-5.98% (active)	15.6%	19.6%	69.6%	-8.33% (active)	-41.8% (active)
Cc1ccc(S(=O)(=O)c2nc(-c3ccccc3)oc2SCC(N)=O)cc1	95.3%	85.7%	90.4%	99.5%	105%	85.6%	94.9%	105%	96%	108%	94.3%	95.8%	106%	85.5%	85.7%	99.5%	87.3%	80.3%	102%	90.6%
COc1cc2ncnc(Nc3ccc(S(=O)(=O)Nc4nccs4)cc3)c2cc1OCCCN1CCCC1	101%	107%	93.8%	103%	101%	100%	105%	97.2%	98.9%	109%	114%	107%	99.9%	84.9%	123%	108%	100%	104%	100%	104%
C=C(c1ccc(C(=O)O)c(F)c1)c1cc2c(cc1C)C(C)(C)CCC2(C)C	80.9%	97.9%	74.3%	86.8%	75.4%	72.5%	74%	83.5%	93.9%	89.9%	89.4%	75.6%	85.4%	92.6%	102%	79%	81.4%	95.8%	86.8%	82.4%
COc1cc2ncnc(Nc3ccc(F)c(Cl)c3)c2cc1OCC(=O)N1CCOCC1	96.6%	91.8%	102%	86%	102%	94.3%	98.4%	86.6%	97.8%	106%	87.1%	63.3%	80.3%	52.4%	20.8%	31.9%	48.4%	66.2%	91.6%	91.5%

Source: PubChem BioAssay (NCI)
